This is a sample that favours compounds with a hit; in the whole collection about 2.8% have one here.
sPLA2-III inh: human group III sPLA2 inhibitors, primary screen, biochemical, QFRET, BODIPY PC-A2 liposome substrate; actives 0.56% (n = 370,000); inhibition, % at 12.2 µM; QFRET BODIPY PC-A2 liposome hydrolysis, fluorescence; Group 3 secretory phospholipase A2 (Homo sapiens), Q9NZ20;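 active = inhibition above mean plus 3 SD of compounds lying within the high and low control bounds, cut at about 19% in these data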
Target sequence (Q9NZ20 whole entry, looked up): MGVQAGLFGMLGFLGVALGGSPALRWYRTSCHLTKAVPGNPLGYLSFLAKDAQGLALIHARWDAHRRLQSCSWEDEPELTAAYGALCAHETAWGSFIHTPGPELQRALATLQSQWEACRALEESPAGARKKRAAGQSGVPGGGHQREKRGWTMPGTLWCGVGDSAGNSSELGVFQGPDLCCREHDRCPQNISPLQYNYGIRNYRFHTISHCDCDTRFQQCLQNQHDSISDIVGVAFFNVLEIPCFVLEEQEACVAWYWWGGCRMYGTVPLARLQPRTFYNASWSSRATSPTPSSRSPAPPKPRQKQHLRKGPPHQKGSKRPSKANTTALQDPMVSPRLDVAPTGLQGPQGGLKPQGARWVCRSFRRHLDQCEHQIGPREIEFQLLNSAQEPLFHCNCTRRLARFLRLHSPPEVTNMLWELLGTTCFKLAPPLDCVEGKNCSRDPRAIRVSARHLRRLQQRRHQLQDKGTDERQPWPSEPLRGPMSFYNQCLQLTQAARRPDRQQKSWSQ
bovine MsrA act: bovine MsrA enzyme activators, primary screen, biochemical, absorbance, HTS; AID 602163, 2012; Methionine sulfoxide reductase A (Bos taurus); activation, % at 10.6 µM; purified bovine MsrA, absorbance read-out; actives 0.3% (n = 360,000); in the data active = activation above about 7.5%
rCAG RNA binder: binders of r(CAG) RNA repeats, primary screen, biochemical, fluorescence; inhibition, % at 3 µM; actives 1.3% (n = 370,000); AID 651821, 2012; r(CAG) RNA repeat, TO-PRO-1 dye displacement fluorescence;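 active = inhibition above the plate cutoff, the mean of all test compounds on that plate plus 3 SD, cut at about 35% in these data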;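 also: higher means more dye released from RNA so lower well fluorescence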
MsrA inh: bovine MsrA enzyme inhibitors, primary screen, biochemical, absorbance, HTS; actives 0.75% (n = 360,000); AID 651718, 2012; purified bovine MsrA, absorbance read-out; inhibition, % at 15.5 µM; Methionine sulfoxide reductase A (Bos taurus)
MsrA inh confirm: bovine MsrA inhibitors, retest, confirmation, biochemical, absorbance, HTS. actives 41% (n = 2,300). AID 651822, 2012. shares compounds with MsrA inh. purified bovine MsrA, absorbance read-out. inhibition, % at 15.5 µM;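 also: coupled to thioredoxin reductase with NADPH and selenocystamine and DMSO as substrate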
Numbers stand for hits. Rule as the data show it, unless noted: active = inhibition above about 4.5%; inactive = the rest.

Cc1cc(C)nc(N/N=C/c2ccc(N3CCOCC3)cc2)n1 was read as sPLA2-III inh inactive, bovine MsrA act inactive, rCAG RNA binder inactive, MsrA inh 6.6 and MsrA inh confirm 6.1.
`COc1ccc2cc3cc(C(=O)NCCCN4CCOCC4)oc3nc2c1` gave sPLA2-III inh inactive, bovine MsrA act inactive, rCAG RNA binder inactive, MsrA inh 6.6 and MsrA inh confirm inactive.
For Cc1c(C(=O)NCc2nnc(-c3ccccc3)o2)oc2c(F)cccc12 the results were sPLA2-III inh inactive, bovine MsrA act inactive, rCAG RNA binder inactive and MsrA inh inactive.
Screening Cc1cccc(NS(=O)(=O)c2nnc(NC(=O)CC(C)C)s2)c1 returned sPLA2-III inh inactive, bovine MsrA act inactive, rCAG RNA binder inactive and MsrA inh inactive.
`CC1(C)CC(N2CCCC2)=CC(=[N+]2CCCCC2)C1` gave sPLA2-III inh inactive, bovine MsrA act inactive, rCAG RNA binder inactive, MsrA inh 5.7 and MsrA inh confirm inactive.
`c1ccc(COc2ccc(CN3CCN(c4ccccn4)CC3)cc2)cc1` gave sPLA2-III inh inactive, bovine MsrA act inactive, rCAG RNA binder inactive and MsrA inh inactive.
`CC1(C)CC(N2CCCC2)=CC(=[N+]2CCCC2)C1` gave sPLA2-III inh inactive, bovine MsrA act inactive, rCAG RNA binder inactive, MsrA inh 5.9 and MsrA inh confirm inactive.
For O=[N+]([O-])c1ccc(O)c(C=Nc2cccc3ncccc23)c1 the results were sPLA2-III inh inactive, bovine MsrA act inactive, rCAG RNA binder inactive, MsrA inh 5.2 and MsrA inh confirm inactive.
For Cc1cc(NS(=O)(=O)c2ccc(NC(=O)c3cnc4scc(C)n4c3=O)cc2)nc(C)n1 the results were sPLA2-III inh inactive, bovine MsrA act inactive, rCAG RNA binder inactive, MsrA inh 6.8 and MsrA inh confirm inactive.
CN1CCN(C(=O)/C=C/c2ccc([N+](=O)[O-])o2)CC1 was read as sPLA2-III inh inactive, bovine MsrA act inactive, rCAG RNA binder inactive and MsrA inh inactive.
`Cc1ccc(S(=O)(=O)N2CCN(S(=O)(=O)c3ccc(C)cc3)C2)cc1` gave sPLA2-III inh inactive, bovine MsrA act inactive, rCAG RNA binder inactive, MsrA inh 5.5 and MsrA inh confirm inactive.
For Cc1cc2n(c(=O)c1C#N)CCCN2c1cccc(Cl)c1 the results were sPLA2-III inh inactive, bovine MsrA act inactive, rCAG RNA binder inactive, MsrA inh 6.9 and MsrA inh confirm 5.5.
COc1cccc(C2=CC(c3cccs3)n3nnnc3N2)c1 (configuration not stated) was read as sPLA2-III inh inactive, bovine MsrA act inactive, rCAG RNA binder inactive, MsrA inh 14 and MsrA inh confirm inactive.
For Nc1ccc(-c2nc3ccc(N)cc3o2)cc1 the results were sPLA2-III inh inactive, bovine MsrA act inactive, rCAG RNA binder inactive, MsrA inh 4.8 and MsrA inh confirm 5.4.
CCOC(=O)c1sc(NC(=O)C2=COCCO2)c(C#N)c1C was read as sPLA2-III inh inactive, bovine MsrA act inactive, rCAG RNA binder inactive, MsrA inh 5.8 and MsrA inh confirm inactive.
`Cc1noc(NS(=O)(=O)c2ccc(NC(=O)c3cnc4scc(C)n4c3=O)cc2)c1C` gave sPLA2-III inh inactive, bovine MsrA act inactive, rCAG RNA binder inactive, MsrA inh 5.8 and MsrA inh confirm 6.2.
COc1ccccc1C1=NOC(COC(=O)c2ccc([N+](=O)[O-])cc2)C1 (configuration not stated) was read as sPLA2-III inh inactive, bovine MsrA act inactive, rCAG RNA binder inactive and MsrA inh inactive.
For CCOC(=O)/C(C#N)=C/c1cn(CCC(=O)O)nc1-c1ccc(OC)cc1 the results were sPLA2-III inh inactive, bovine MsrA act inactive, rCAG RNA binder inactive, MsrA inh 5.0 and MsrA inh confirm inactive.
Screening NC(=O)CN1C(=O)C(O)(CC(=O)/C=C\C=C\c2ccccc2)c2ccccc21 (configuration not stated) returned sPLA2-III inh inactive, bovine MsrA act inactive, rCAG RNA binder inactive, MsrA inh 5.4 and MsrA inh confirm 5.0.
`O=C(NN=Cc1ccc(F)c(F)c1)c1ccc(NS(=O)(=O)c2cccs2)cc1` gave sPLA2-III inh inactive, bovine MsrA act inactive, rCAG RNA binder inactive and MsrA inh inactive.
COc1cccc(NC(=O)N2CCN(c3cccc(C)c3)C(C)C2)c1 (configuration not stated) was read as sPLA2-III inh inactive, bovine MsrA act inactive, rCAG RNA binder inactive and MsrA inh inactive.
For O=C(OCC(=O)N1CCN(C(=O)c2ccco2)CC1)c1ccccc1NCCO the results were sPLA2-III inh inactive, bovine MsrA act inactive, rCAG RNA binder inactive, MsrA inh 4.7 and MsrA inh confirm inactive.
O=C(c1ccccc1)N1CCC(c2nc(-c3ccc(S(=O)(=O)N4CCOCC4)cc3)no2)CC1 was read as sPLA2-III inh inactive, bovine MsrA act inactive, rCAG RNA binder inactive and MsrA inh inactive.
`O=C1ON=C(c2ccccc2)/C1=C\c1ccco1` gave sPLA2-III inh inactive, bovine MsrA act inactive, rCAG RNA binder inactive and MsrA inh inactive.
`COc1ccc(C2(C(=O)O)CCCC2)cc1` gave sPLA2-III inh inactive, bovine MsrA act inactive, rCAG RNA binder inactive and MsrA inh inactive.
`CCn1c(SCC(=O)c2cc(C)ccc2C)nc2cc(S(=O)(=O)N3CCOCC3)ccc21` gave sPLA2-III inh inactive, bovine MsrA act inactive, rCAG RNA binder inactive and MsrA inh inactive.
Screening COC(=O)[C@@H](NS(=O)(=O)c1cc(Br)ccc1Br)C(C)C returned sPLA2-III inh inactive, bovine MsrA act inactive, rCAG RNA binder inactive and MsrA inh inactive.
For CCOC(=O)N1CCC(N2C(=O)c3ccc(C(=O)O)cc3C2=O)CC1 the results were sPLA2-III inh inactive, bovine MsrA act inactive, rCAG RNA binder inactive and MsrA inh inactive.
`O=C(Nc1nc2ccc(S(=O)(=O)N3CCOCC3)cc2s1)c1cccs1` gave sPLA2-III inh inactive, bovine MsrA act inactive, rCAG RNA binder inactive, MsrA inh 5.6 and MsrA inh confirm inactive.
For CC(C)c1ccc(N(CC(=O)NCC2CCCO2)C(=O)CCC(=O)Nc2nccs2)cc1 (configuration not stated) the results were sPLA2-III inh inactive, bovine MsrA act inactive, rCAG RNA binder inactive and MsrA inh inactive.
`CC(=O)Nc1ccc(S(=O)(=O)Nc2nc3ccccc3nc2Cl)cc1` gave sPLA2-III inh inactive, bovine MsrA act inactive, rCAG RNA binder inactive and MsrA inh inactive.
`Cc1ccc2c(c1)C(O)(CC(=O)/C=C/C=C/c1ccccc1)C(=O)N2` (configuration not stated) gave sPLA2-III inh inactive, bovine MsrA act inactive, rCAG RNA binder inactive, MsrA inh 6.3 and MsrA inh confirm inactive.
For CC1Cc2ccccc2N1C(=O)c1cnc2ccccn2c1=O (configuration not stated) the results were sPLA2-III inh inactive, bovine MsrA act inactive, rCAG RNA binder inactive and MsrA inh inactive.
`C/C(=N\N=C1\NC(=O)CC(C(=O)O)S1)c1cccs1` (configuration not stated) gave sPLA2-III inh inactive, bovine MsrA act inactive, rCAG RNA binder inactive, MsrA inh 5.0 and MsrA inh confirm inactive.

Compound activity: PubChem BioAssay, The Scripps Research Institute Molecular Screening Center
